Screening results: PubChem, National Center for Advancing Translational Sciences (NCATS)
Shown are actives, neighbours in structure and some others; about 5.5% of the full set was active somewhere.
RORg inh: ROR gamma (mouse) transcription inhibition. Drosophila S2 Gal4-RORgamma UAS-luciferase reporter, 20 h. AID 2551. actives 5.4% (n = 310,000). Potency, µM (top dose mostly 53.6 µM), usual class: inhibitors; further: nearly all actives have a fitted effect of over 60% in size
Target sequence (P51450 whole entry, looked up, the tested form may be a part): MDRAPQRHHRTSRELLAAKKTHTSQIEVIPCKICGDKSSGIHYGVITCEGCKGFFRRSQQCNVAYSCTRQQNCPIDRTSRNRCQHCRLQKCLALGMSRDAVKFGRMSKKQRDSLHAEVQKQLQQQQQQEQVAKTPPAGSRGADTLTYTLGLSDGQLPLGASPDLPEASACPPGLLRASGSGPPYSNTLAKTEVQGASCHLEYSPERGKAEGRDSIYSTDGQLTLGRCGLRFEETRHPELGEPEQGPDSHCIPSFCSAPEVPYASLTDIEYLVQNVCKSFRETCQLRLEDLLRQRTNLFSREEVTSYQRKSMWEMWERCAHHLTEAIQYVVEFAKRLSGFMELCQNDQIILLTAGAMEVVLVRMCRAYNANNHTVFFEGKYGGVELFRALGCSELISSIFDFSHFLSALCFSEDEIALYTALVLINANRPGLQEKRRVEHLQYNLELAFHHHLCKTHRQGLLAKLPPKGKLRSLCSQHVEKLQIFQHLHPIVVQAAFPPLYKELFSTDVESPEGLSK
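Read-out: Photinus luciferase luminescence; inhibitors lower reporter signal. Insect Schneider cells with Gal4-ROR gamma fusion under metallothionein promoter, UAS reporter; 700 uM final copper sulfate induction, 20 hr, ambient temperature.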
Gal4-VP16 FLuc: Gal4-VP16 reporter inhibition counter-screen; actives 3.5% (n = 310,000); Drosophila S2 Gal4-VP16 UAS-luciferase, luminescence, 20 h; Potency, µM (titrated, usually from 53.6 µM), usual class: inhibitors;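 further: Gal4-VP16 expression switched on by copper sulfate through the metallothionein promoter; nearly all actives have a fitted effect of over 50% in size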
uPA generation: inhibitors of cell surface uPA generation; AID 540303; cell surface uPA generation assay, qHTS; Potency, µM (top dose mostly 38.3 µM), most hits filed as inhibitors; actives 0.31% (n = 330,000); active means well fitted inhibition curve with a large enough effect; inconclusive means small, poorly fitted or top-dose-only effect; inactive means no such curve, though single readings can be large or run the other way; tested in mouse RAW 264.7 cells; further: nearly all actives have a fitted effect of over 55% in size
Chronic BCR inh: blocks chronic active B-cell receptor signaling | ABC-DLBCL IkBa-CBG/CBR reporter, luminescence ratio, 4 h | Potency, µM (titrated, usually from 46.1 µM), most hits filed as inhibitors | actives 0.05% (n = 340,000) | AID 493014; active means well fitted inhibition curve with a large enough effect in the signal ratio, with a control signal flat, not every such curve was filed as active; inconclusive means small, poorly fitted or top-dose-only effect, or effect the other way, or a change in a side signal; the % refers to the signal ratio
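Doxycycline induced both beetle luciferases in TMD8 lymphoma cells; IKK-driven degradation limits the IkappaBalpha-fused green signal, while red luminescence normalises for cell number and nonspecific effects. Compounds tested up to 46 uM, 4 hrs.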
Mito fusion act: mitochondrial division inhibition or fusion activation; S. cerevisiae fusion-defective mutant growth rescue, CellTiterGlo 48 h; Potency, µM (series often up to 46.1 µM), actives largely listed as activators; actives 0.23% (n = 320,000); AID 485298; further: nearly all actives have a fitted effect of over 45% in size
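Temperature-sensitive fusion-defective S. cerevisiae (e.g. fzo1-1, mgm1-5) were grown with compound in YPEG medium (3% ethanol, 3% glycerol) for 48 hours at 37C. Growth rescue was measured as viability by CellTiterGlo luminescence after 10 minutes at ambient.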
Integrin act MD: activates integrin-mediated alleviation for muscular dystrophy | alpha7betagal myoblasts, beta-gal FDG fluorescence, 48 h | Potency, µM (highest dose often 38.3 µM), usual class: activators | actives 0.064% (n = 350,000) | AID 624291; further: nearly all actives have a fitted effect of over 60% in size
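Alpha7betagal+/- myoblasts (passage 13) were plated 16-24 hr, then exposed to compounds (1:260 dilution of DMSO stock) for 48 hours at 37C. After MPER lysis, β-galactosidase reporter activity was read as FDG fluorescence (ex 480/em 540) after 30 minutes.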
A number is an active result; n = inactive; u = inconclusive; x = not tested or not shown; [ ] = another dose, or the depositor's remark. Unless noted, the call rests on the fitted dose curve; in most records, active means well fitted curve in the direction sought with a large enough effect; inconclusive means small, poorly fitted or top-dose-only effect, or another doubt; inactive means no such curve, though single readings can be large; an effect the other way counts as inactive or inconclusive.

SMILES | RORg inh | Gal4-VP16 FLuc | uPA generation | Chronic BCR inh | Mito fusion act | Integrin act MD
Cc1cccc(/C=N/Nc2ccc3ccccc3n2)c1 | 2.8µM | 6.3µM | 8.9µM | u | n | n
O=C(Nc1ccc(Br)c(C(F)(F)F)c1)c1ccccc1 | n[10 µM] | n | n | u | 22µM | n
Cn1c(=O)c2c(nc(Sc3ncnn3CC(=O)NC3CCCCC3)n2C)n(C)c1=O | n | n | n | n | n | 11.2µM
O=C(c1ccc(Cn2c(=S)[nH]c3ccc(Br)cc3c2=O)cc1)N1CCN(C2CCCCC2)CC1 | 11.2µM | u | n | u | n | n
CC(=O)N[C@@H](C(=O)O)C(C)(C)SN=O | n | n | x | x | x | x
Cc1ccnc(NC(c2ccsc2)c2ccc3ccc(C)nc3c2O)c1 (stereo unspecified) | 5.01µM | u | n | u | n | n
CC(C)(C)c1cc(NC(=O)c2ccc(OC3CCCC3)cc2)no1 | u | n | n | n | n | n
COC(CNC(=O)c1ccc(N2CCc3ccccc32)c([N+](=O)[O-])c1)OC | u | 18µM | n | n | n | n
Cc1cccc(NC(=O)CN(C)C(=O)/C=C/c2ccccc2)c1C | x | x | n | n | n | n
CCOc1cccc(/C=N/NC(=O)c2cc(-c3cccn3C)n[nH]2)c1O | 2.8µM | 5µM | n | n | n | n
O=C1C2=CC[C@H]3C(=O)N(Cc4ccc5c(c4)OCO5)C(=O)[C@@H]3[C@@H]2[C@H](O)[C@@H]2O[C@H]12 | 4.5µM | u | x | x | x | x
Oc1c(Cl)cc(Cl)cc1/C=N/c1nccs1 | 13µM | u | n | u | n | n
Cc1ccc(Cl)c2c(N=Nc3ccccc3)c(O)[nH]c12 | n | n | n | n | n | n
CC(C)(C)c1ccc(C(=O)NC(=S)NNC(=O)c2cccs2)cc1 | 3.98µM | 7.08µM | n | n | n | n
CCOc1ccc(-c2ccc(CO)o2)cc1N | x | x | x | n | x | x
CCC(C)[C@H](NC(=O)NCc1ccc(F)cc1)C(=O)O (stereo partly specified) | n | n | n | n | n | n
COCCN(CCOC)C(=S)Nc1cc(S(=O)(=O)N(C)C)ccc1C | n | n | n | n | n | n
COc1ccccc1N(Cc1ccccc1)S(=O)(=O)c1cccc(C(=O)Nc2ncccc2C)c1 | x | x | n | n | n | n
O=C1c2ccccc2C(=O)c2[nH]c(=O)[nH]c21 | 4µM | 7.1µM | n | u | n | n
O=C(O)C(C(O)c1ccccc1)[n+]1ccccc1 (stereo unspecified) | x | x | n | n | n | n
CCCCn1nc2cc(C(=O)NCC34CC5CC(CC(C5)C3)C4)ccc2c1OC | n | n | u | n | n | n
Cc1sc(NC(=O)Cn2[nH]c(=O)c3ccccc3c2=O)nc1-c1ccccc1 | n[10 µM] | u | n | u | n | n
COc1cc2nc(CN(C)Cc3nc4ccccc4c(=O)[nH]3)[nH]c(=O)c2cc1OC | 1.58µM | 3.55µM | x | n | n | n
O=C(Cc1c(Cl)cccc1Cl)Nc1ccncc1 | n | n | n | n | n | n
COc1cccc(/C=N/NC(=O)C(=O)Nc2ccccc2OC(F)(F)C(F)F)c1O | 1µM | 1.4µM | n | n | n | n
SMILES | RORg inh | Gal4-VP16 FLuc | uPA generation | Chronic BCR inh | Mito fusion act | Integrin act MD
NCCS(=O)O | n | n | x | x | n | x
COc1ccc(NC2=C(NC(C)=O)C(=O)c3ccccc3C2=O)cc1 | n | n | n | u | n | u
Cc1nc2ccccn2c1C(=O)N/N=C/c1ccc([N+](=O)[O-])o1 | 14µM | u | u | n | n | n
CCNC(=S)Nc1ccc(Cl)cc1 | 8.9µM | n | n | u | n | n
CSc1cccc(N2C(=O)N(CC(=O)NCc3ccccc3Cl)c3ccccc3S2(=O)=O)c1 | x | x | x | n | x | x
O=C(CN1C(=O)c2ccccc2S1(=O)=O)c1ccc2c(c1)OCCO2 | 0.025µM | 0.56µM | 2µM | n | n | n
CC(C)(C)c1ccc(C(=O)NC(=S)NNC(=O)COc2ccccc2)cc1 | 2.5µM | 2.8µM | n | n | n | n
CCCCC(C(=O)NC1CCCC1)N(C(=O)c1snc(C(N)=O)c1N)c1ccc(C)cc1 (stereo unspecified) | n | n | n | n | n | 10µM
CCC(=O)NC(c1ccc(Cl)cc1Cl)c1ccc2cccnc2c1O (stereo unspecified) | n[1.91 µM] | u | n | u | n | n
CCC1CC(/C(C)=N/NC(N)=O)OC1=O (stereo unspecified) | n | n | n | n | n | n
C/C(CC1CC(C)OC1=O)=N\NC(N)=S (stereo unspecified) | 8.91µM | u | n | n | n | n
O=[N+]([O-])c1ccccc1/C=C/C=N/Nc1ccc(S(=O)(=O)Nc2ccc(Cl)cc2)cc1[N+](=O)[O-] | n | n | n | n | n | u
O=C(O)/C(=C\c1ccco1)NC(=O)c1ccccc1 | n[10 µM] | n | n | n | n | n
COc1ccc(-n2cc(-c3ccccc3)[nH]c2=S)c(OC)c1 | 2.5µM | 7.9µM | u | n | n | n
CCOc1ccccc1N(C(=O)c1ccccc1Cl)C1=NC(C)(C)CS1 | 17.8µM | n | n | n | n | n
C(=N\Nc1nc2ccccc2s1)/c1ccco1 | 11µM | u | n | u | n | n
C[C@@H]1CC2C3CCC4=CC(=O)C=CC4(C)[C@@]3(F)[C@@H](O)CC2(C)[C@@]1(O)C(=O)CO (stereo partly specified) | n | n | x | x | x | x
O=C(O)Cn1cc(C(=S)N2CCCCC2)c2ccccc21 | n | n | u | n | n | n
COc1ccc(CNC(=S)Nc2ccccc2-c2ccccc2)cc1 | 2µM | 7.08µM | x | n | n | x
Clc1ccc(N(CC2CO2)CC2CO2)cc1 (stereo unspecified) | x | x | n | x | x | n
CCCOc1ccc(C(=O)NNC(=S)NC(=O)c2ccccc2)cc1 | 10µM | u | n | u | n | n
FC(F)(F)C(F)(F)C(F)(F)C(F)(F)C(F)(F)C(F)(F)F | n | n | x | x | x | x
CN(C)c1ncc2ncc(=O)n(Cc3ccc(F)cc3)c2n1 | n | n | x | x | x | x
Cc1ccc(NC(=S)Nc2cccc3ccccc23)cc1 | 2µM | 5.6µM | n | n | n | n
CCn1c(SCC(N)=O)nnc1-c1ccc(OC)c(OC)c1 | n | n | x | n | n | n
CCOc1ccccc1CNC(=O)C1CCN(Cc2cc3ccccc3n2Cc2ccccc2)CC1 | x | x | x | n | x | x
O=C(CN1C(=O)NC(c2ccccc2)(c2ccccc2)C1=O)NCc1ccco1 | x | x | n | n | x | n
CC[C@H](C)[C@H](NC(=O)[C@H](Cc1ccc(O)cc1)NC(=O)[C@H](Cc1cnc[nH]1)NC(=O)[C@H](CCCNC(=N)N)NC(=O)[C@H](CC(C)C)NC(=O)[C@H](C)NC(=O)[C@H](CO)NC(=O)[C@H](Cc1ccc(O)cc1)NC(=O)[C@H](Cc1ccc(O)cc1)NC(=O)[C@H](CCCNC(=N)N)NC(=O)[C@H](C)NC(=O)[C@H](CC(C)C)NC(=O)[C@H](CC(=O)O)NC(=O)[C@H](CCC(=O)O)NC(=O)[C@H](C)NC(=O)[C@@H]1CCCN1C(=O)[C@H](C)NC(=O)[C@H](CC(=O)O)NC(=O)[C@H](CCC(=O)O)NC(=O)CNC(=O)[C@@H]1CCCN1C(=O)[C@H](CC(N)=O)NC(=O)[C@H](CC(=O)O)NC(=O)[C@@H]1CCCN1C(=O)[C@H](CCCCN)NC(=O)[C@H](CO)NC(=O)[C@@H]1CCCN1C(=O)[C@@H](N)Cc1ccc(O)cc1)C(=O)N[C@@H](CC(N)=O)C(=O)N[C@@H](CC(C)C)C(=O)N[C@H](C(=O)N[C@H](C(=O)N[C@@H](CCCNC(=N)N)C(=O)N[C@@H](CCC(N)=O)C(=O)N[C@@H](CCCNC(=N)N)C(=O)N[C@@H](Cc1ccc(O)cc1)C(N)=O)[C@@H](C)O)[C@@H](C)CC | n | n | x | x | x | x
